Drawing on PubChem BioAssay (NCATS), this text covers Potency for 37 compounds.

Results filed as inconclusive are left out. Active and inactive are the calls of the source. The call rests on the fitted dose curve; in most records, active means well fitted inhibition curve with a large enough effect; inconclusive means small, poorly fitted or top-dose-only effect; inactive means no such curve, though single readings can be large or run the other way.
Potency means the concentration at half of the fitted maximal effect.

This experiment in a line: BET inhibitor-based combinations targeting novel dependencies in MECOM-rearranged (r) AML: OCI-AML3 cell line (AID 2202232). Further: nearly all actives have a fitted effect of over 35% in size. The settings on record: CellTiter-Glo luminescence, 48 h; Potency: OCI-AML3 viability; series mostly up to 46 µM. An outline of the steps: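 Here, 11-point titrations of each agent were applied to 500 seeded cells and incubated 48 hr; CellTiter-Glo signal, scaled against DMSO and empty wells, was integrated as AUC, then Z-scored within the individual line.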
In general terms: Cellular ATP, detected with luciferase, serves as a proxy for viable cell number.
Regarding `O=C(O)[C@H](O)[C@@H](O)[C@H](O[C@@H]1O[C@H](CO)[C@H](O)[C@H](O)[C@H]1O)[C@H](O)CO`, the Potency entry is “inactive”.

For `CC(=O)SC[C@@H](C)C(=O)N1CCC[C@H]1C(=O)N[C@@H](Cc1ccccc1)C(=O)O`, the Potency entry is “inactive”.

`CN(C)CC/C=C1/c2ccccc2COc2ccc(CC(=O)O)cc21`: the Potency entry is “inactive”.

On to `CC1CNc2c(cccc2S(=O)(=O)N[C@@H](CCCN=C(N)N)C(=O)N2CC[C@@H](C)C[C@@H]2C(=O)O)C1` (some centres not stated), for which the Potency result is “inactive”.

`CC1(CN2CCC(n3c(=O)[nH]c4ccccc43)CC2)OCc2ccccc2-n2cccc21` (configuration not stated): the Potency was 16.6 µM (active).

For the compound `COc1cccc2c1CCCC2CCCN1CCN(C2CCCCC2)CC1` (configuration not stated), the Potency is 11.8 µM (active).

Regarding `Cc1ccc(C(=O)Nc2ccc(CN3CCN(C)CC3)c(C(F)(F)F)c2)cc1C#Cc1cnc2cccnn12`, the Potency is 1.86 µM (active).

With `CCCCCCNC(=O)n1cc(F)c(=O)[nH]c1=O`, the Potency was 1.86 µM (active).

As to `O=C(O)[C@H](Cc1c[nH]c2ccccc12)N1C(=O)c2ccccc2C1=O`, the Potency result was “inactive”.

Regarding `O=C(/C=C\n1cnc(-c2cc(C(F)(F)F)cc(C(F)(F)F)c2)n1)NNc1cnccn1`, the Potency is 1.18 µM (active).

With `Nc1nc(-c2nn(Cc3ccccc3F)c3ncccc23)nc(N)c1N1CCOCC1`, the Potency was 0.0018 µM (active).

As to `COc1ccc(-n2c(C)c([N+](=O)[O-])c3ccc(O)cc32)cc1`, the Potency result was “inactive”.

For the compound `Cc1ccc(S(=O)(=O)Nc2nc3ccccc3nc2Nc2ccc3nsnc3c2)cc1`, the Potency entry was “inactive”.

As for `CC(C)C[C@H](NC(=O)[C@H](CCc1ccccc1)NC(=O)CN1CCOCC1)C(=O)N[C@@H](Cc1ccccc1)C(=O)N[C@@H](CC(C)C)C(=O)[C@@]1(C)CO1`, the Potency was 0.0209 µM (active).

In the case of `Oc1ccc(C2CCN(c3ccnc4ccccc34)CC2)cc1O`, the Potency was 13.2 µM (active).

With `CC(=O)[C@H]1CC[C@H]2[C@@H]3CC=C4C[C@@H](O)CC[C@]4(C)[C@H]3CC[C@]12C`, the Potency result is “inactive”.

For the compound `Cc1ccsc1C(=CCCN1CCC[C@@H](C(=O)O)C1)c1sccc1C`, the Potency is 0.468 µM (active).

As for `Oc1cc2c(cc1O)C1c3ccc(O)c(O)c3OCC1(O)C2` (configuration not stated), the Potency was 23.5 µM (active).

In the case of `CN(CC(=O)N(Cc1ccc(C2CCCCC2)cc1)c1ccc(C(=O)O)c(O)c1)S(=O)(=O)c1c(F)c(F)c(F)c(F)c1F`, the Potency was 9.34 µM (active).

`Cc1nc2cnc3ccc(C#Cc4cccnc4)cc3c2n1-c1ccc(C(C)(C)C#N)cc1`: the Potency is 2.95 µM (active).

In the case of `C[C@]12CCC(=O)C=C1[C@@H]1C[C@@H]1[C@H]1[C@@H]3[C@@H]4C[C@@H]4[C@@]4(CCC(=O)O4)[C@@]3(C)CC[C@@H]12`, the Potency is 8.33 µM (active).

Regarding `CCOC(=O)[C@@H](N)CCC(=O)N[C@@H](CSCc1ccccc1)C(=O)N[C@@H](C(=O)OCC)c1ccccc1`, the Potency was 10.5 µM (active).

As for `O=c1ccn([C@@H]2O[C@H](CO)[C@H](O)[C@@H]2F)c(=O)[nH]1`, the Potency entry is “inactive”.

In the case of `N#Cc1cc(NC(=O)Nc2nnc(-c3ccncc3)s2)ccc1-c1cn[nH]c1`, the Potency result was “inactive”.

On to `NS(=O)(=O)c1ccc(NC2=CC(=O)c3ccccc3C2=O)cc1`, for which the Potency was 5.25 µM (active).

`CC(C)C[C@H](NC(=O)CNC(=O)c1cc(Cl)ccc1Cl)B1OC(=O)CC(CC(=O)O)(C(=O)O)O1` (some centres not stated): the Potency is 0.132 µM (active).

Turning to `COc1cc(S(C)(=O)=O)ccc1Nc1nc2ccc(-c3ccc(NC(=O)[C@H](C)c4ccc(F)cc4)cc3)cn2n1`, the Potency is 0.934 µM (active).

Take `O=C(O)CCC1CCC(c2cc(F)ccc2F)(S(=O)(=O)c2ccc(Cl)cc2)CC1` (configuration not stated): the Potency result is “inactive”.

As for `CC(C)C(C)C=CC(C)C1CCC2C3=CC=C4CC(O)CCC4(C)C3CCC21C` (configuration not stated), the Potency result is “inactive”.

With `O=C(O)c1cn(-c2ccc(F)cc2)c2cc(N3CCNCC3)c(F)cc2c1=O`, the Potency result is “inactive”.

For `CCc1cc(-c2n[nH]c(C)c2-c2ccc3c(c2)OCCO3)c(O)cc1O`, the Potency was 18.6 µM (active).

For `CC[C@@H]1C(=O)N(C)c2cnc(Nc3ccc(C(=O)NC4CCN(C)CC4)cc3OC)nc2N1C1CCCC1`, the Potency was 0.0525 µM (active).

In the case of `Nc1nc2[nH]cc(CCc3ccc(C(=O)N[C@@H](CCC(=O)O)C(=O)O)cc3)c2c(=O)[nH]1`, the Potency was 0.662 µM (active).

With `c1coc(CNc2ncnc3nc[nH]c23)c1`, the Potency result is “inactive”.

For the compound `Cc1cccc(-c2nn(C(=S)Nc3ccccc3)cc2-c2ccnc3ccccc23)n1`, the Potency result was “inactive”.

For `Nc1nc(=O)n([C@H]2C[C@H](O)[C@@H](CO)O2)cc1F`, the Potency was 0.132 µM (active).

Regarding `O=C1CN2Cc3c(ccc(Cl)c3Cl)N=C2N1`, the Potency entry is “inactive”.
